# Source: article PMC5540273 (PLoS ONE, 2017)
# What was measured:
# Settings in all cases: concentration: 1 μM, replicates: in singlicate; n = 1
# [1] = test system: T1, PCTK2
# T1 construct: gene CDK17
# [2] = test system: T2, PCTK3
# T2 construct: gene CDK18
# [3] = test system: PDGFRA
# [4] = test system: PDGFRB
# [5] = test system: PDPK1
# [6] = test system: PFTAIRE2
# [7] = test system: T3, PFTK1
# T3 construct: gene CDK14
# [8] = test system: PHKG1
# [9] = test system: PHKG2
# [10] = test system: PIK3C2B
# [11] = test system: PIK3C2G
# [12] = test system: PIK3CA
# [13] = test system: PIK3CB
# [14] = test system: PIK3CD
# [15] = test system: PIK3CG
# [16] = test system: T4, PIK4CB
# T4 construct: gene PI4KB
# [17] = test system: PIKFYVE
# [18] = test system: PIM1
# [19] = test system: PIM2
# [20] = test system: PIM3
# 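Note: KINOMEscan kinase panel screen.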
Compound,%Inh [1] [%],%Inh [2] [%],%Inh [3] [%],%Inh [4] [%],%Inh [5] [%],%Inh [6] [%],%Inh [7] [%],%Inh [8] [%],%Inh [9] [%],%Inh [10] [%],%Inh [11] [%],%Inh [12] [%],%Inh [13] [%],%Inh [14] [%],%Inh [15] [%],%Inh [16] [%],%Inh [17] [%],%Inh [18] [%],%Inh [19] [%],%Inh [20] [%]
CSc1ccc(NC2=C(c3ccc(Cl)cc3)C(=O)NC2=O)cc1 [SB-317658],0,0,3,31,17,4,8,0,0,0,15,0,24,54,0,27,0,1,0,12
CCNC(=O)/C=C/c1n[nH]c2cc(Sc3ccccc3C(=O)NC)ccc12,0,10,100,99.9,6,0,13,14,19,0,1,13,21,0,36,0,1,35,5,0
Cc1ccc(NC(=O)c2ccc(Cl)c(Cl)c2)cc1-c1ccc(C(=O)Nc2ccncc2)cc1 [GSK1398460],0,25,94.6,100,27,23,1,0,0,0,0,3,69,0,0,3,0,0,0,3
COC(=O)Nc1nc2ccc(Oc3ccc(NC(=O)Nc4cc(C(F)(F)F)ccc4F)cc3)cc2[nH]1.Cl [GW654607],10,14,96.6,100,0,89,47,0,0,0,0,0,17,0,3,0,0,0,0,0
Cc1ccc(O)cc1Nc1ccnc2cc(-c3ccc(CN4CCCCC4)o3)ccc12 [GW557777],0,8,95.3,99.7,0,0,15,9,7,0,16,0,0,0,0,0,0,0,2,7
COc1cccc(C2=C(Nc3cccc(O)c3)C(=O)NC2=O)c1 [SB-390771],0,6,0,20,0,14,22,0,0,0,0,0,0,0,0,10,0,26,0,0
CN1CCN(Cc2ccc(NC(=O)Nc3ccc(N(C)c4ccnc(Nc5ccc(CS(C)(=O)=O)cc5)n4)cc3)cc2)CC1.Cl [GW827654],43,0,99.9,99.9,10,22,0,19,0,0,6,0,16,0,26,30,7,0,0,45
COc1ccc(NC(=O)c2ccoc2)cc1-c1ccc(C(=O)NCC2CC2)cc1 [GW810437],9,0,21,4,0,13,47,0,0,14,0,9,24,0,12,20,31,0,12,0
